Bioassay records deposited in PubChem by National Center for Advancing Translational Sciences (NCATS).
D2 ag-1 – agonists of human D2 dopamine receptor. P14416. HEK293 T-REx D2 cells, calcium flux agonist mode. activation, % at 2 µM. 340,000 tested, 0.53% active;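 active = activation over 3 SD above normal in the single-dose calcium agonist read, cut at about 30% in these data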
Target sequence (P14416 whole entry, looked up): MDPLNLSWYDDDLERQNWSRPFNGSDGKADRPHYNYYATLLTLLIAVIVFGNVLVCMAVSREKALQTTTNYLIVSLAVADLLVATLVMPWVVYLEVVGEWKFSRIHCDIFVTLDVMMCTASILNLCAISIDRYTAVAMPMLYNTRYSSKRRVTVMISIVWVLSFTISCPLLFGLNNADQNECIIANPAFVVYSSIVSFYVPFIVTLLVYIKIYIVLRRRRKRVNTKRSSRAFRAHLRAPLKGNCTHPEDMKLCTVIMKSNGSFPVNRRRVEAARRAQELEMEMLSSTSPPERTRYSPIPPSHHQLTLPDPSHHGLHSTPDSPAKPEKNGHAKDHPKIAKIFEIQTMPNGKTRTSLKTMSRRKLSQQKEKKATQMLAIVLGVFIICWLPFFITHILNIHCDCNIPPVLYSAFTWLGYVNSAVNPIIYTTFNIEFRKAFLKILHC
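Agonism scored from kinetic calcium signal (1 read/sec, 180 s) following compound pin transfer, after a 10 s baseline. Cells: HEK293 Trex line expressing inducible D2 receptor coupled to calcium, dye-loaded after overnight culture at 30 C.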
D2 PAM-1 – D2 dopamine receptor (human) potentiation. 340,000 tested, 0.34% active. AID 485347. P14416. HEK293 T-REx D2, calcium flux, EC20 dopamine potentiation. potentiation, % at 10 µM;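 active = potentiation over 3 SD above the plate norm, cut at about 30% in these data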
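Primary screen. Calcium kinetics in induced HEK293 T-REx D2 cells: compound pre-addition 180 s, EC20 dopamine, 180 s more.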
D2 ag-2 – agonists of human D2 dopamine receptor (beta-arrestin); P14416; DiscoveRx PathHunter D2 beta-arrestin, luminescence, 90 min; 100% = 57 uM dopamine signal; activation, % (concentration not given with the values); 360,000 tested, 0.084% active; AID 624465; in the data active = activation above about 40%
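DiscoveRx PathHunter D2 beta-arrestin cells (2,100/well) attached overnight, then compound-stimulated 90 min at 37 C in HBSS/10 mM HEPES/0.1% Tween-20 buffer; beta-galactosidase complementation read by luminescence after 1 h at ambient temperature. Dopamine 57 uM final (EC100) as control.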
D2 antag – antagonists of human D2 dopamine receptor | P14416 | HEK293 TREx D2 cells, calcium flux, dopamine EC80 | inhibition, % at 10 µM | 340,000 tested, 2% active | AID 485344; in the data active = inhibition above about 30%; inactive = below that, where a call was filed
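Dopamine at EC80 is the agonist stimulus; test compounds precede it by 180 s. Calcium flux read kinetically in a force-coupled, inducible HEK293 T-REx D2 cell line.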
D2 PAM-2 – positive allosteric modulators of human D2 dopamine receptor; 360,000 tested, 0.23% active; AID 624464; potentiation, % (test concentration not listed); DiscoveRx D2 beta-arrestin cells, luminescence, 90 min; 100% = 57 uM dopamine signal; P14416; in the data active = potentiation above about 50%
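PathHunter D2 cells, attached overnight at 37 deg C, received compound in DMSO plus dopamine at EC20 (50 nM final) for 90 min at 37 deg C. Beta-arrestin recruitment was read as luminescence after 1 h with detection reagent at ambient temperature.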
A number is an active result; i = inactive; ? = inconclusive; nt = no result shown. In the library only some 2.4% were active in any assay of this set; here they are far more common.

SMILES	D2 ag-1	D2 PAM-1	D2 ag-2	D2 antag	D2 PAM-2
S=C(NCCc1ccccc1)NC1CC2CCC(C1)N2Cc1ccccc1 (stereo unspecified)	i	i	i	62.7	i
CCC1CCCCN1C(=O)CSc1nc2c(cnn2-c2ccc(C)cc2)c(=O)[nH]1 (stereo unspecified)	i	i	i	33.2	i
CCc1c(C)sc(NC(=O)c2cc(-c3cccc(Cl)c3)on2)c1C#N	i	nt	nt	nt	nt
COc1ccc(S(=O)(=O)N2CCC(C(=O)NCc3ccc(C)cc3)CC2)cc1	i	i	i	34	i
COc1cccc(N2CCN(C(=O)c3nc(-c4ccc(Cl)cc4)n4c3CCCCC4)CC2)c1	i	i	nt	nt	nt
COCCn1nnnc1CN1CCC(Cc2ccccc2)CC1	i	38.4	i	i	i
CCOc1cc(C)ccc1OCc1nnc(SCC(=O)c2cccc([N+](=O)[O-])c2)n1CC	i	i	i	i	i
CC(C)[C@H](NC(N)=O)C(=O)NCCc1ccc(Cl)cc1	i	i	i	i	i
CSCSC1=C(C#N)C(c2ccc(Cl)cc2)C(C(C)=O)=C(C)N1 (stereo unspecified)	i	i	nt	32	nt
CCOC(=O)c1nccnc1C(=O)Nc1cccc(C(F)(F)F)c1	i	i	i	32	i
Cc1c(Cl)c(C(=O)NNC(=S)NCc2ccco2)nn1C	i	i	i	35	i
C[C@H]1CN([C@@H](C)CO)C(=O)CCCn2nncc2CO[C@H]1CN(C)S(=O)(=O)c1ccc(-n2cccn2)cc1	nt	nt	i	nt	i
CCOc1ccc(C(C)NC(=S)NC2CCCCC2)cc1 (stereo unspecified)	nt	nt	i	nt	i
CCC(C(=O)Nc1ccc(C(=O)OC)cc1)n1nc(-c2ccc(C)cc2)c2c(c1=O)CCCC2 (stereo unspecified)	i	i	nt	nt	nt
Cc1ccc(CNC(=O)Cc2c(C)c3c(cc(C)c4c(C)coc43)oc2=O)cc1	i	i	nt	nt	nt
COc1ccc(C(=O)N(Cc2cc(OC)c(OC)c(OC)c2)CC2CCCO2)cc1 (stereo unspecified)	i	i	nt	nt	nt
Cc1ccc(Cl)cc1N(C)C(=O)c1cn(C2CCCCC2)c(=O)c2c1c1ccccc1n2C	i	i	nt	nt	nt
C=CCNC(=O)CN1C2CCCC1CC(NC(=O)c1ccccc1C)C2 (stereo unspecified)	i	40.8	i	i	i
CC1CCCCN1C(=O)/C=C/c1ccccc1[N+](=O)[O-] (stereo unspecified)	i	i	i	30.1	i
COC(=O)c1sc2nc3c(cc2c1N)C(=O)CC(C)(C)C3	i	i	i	i	i
NC(=O)c1cc2ccccc2o/c1=N/NC(=O)c1cccc(Cl)c1	i	i	i	49	i
Fc1cccc(-c2cc3nc4c(c(N5CCC6(CC5)OCCO6)n3n2)CCCC4)c1	i	32	i	i	i
CCN(CC(=O)Nc1ccc(Br)cc1F)CC(=O)NC1CCS(=O)(=O)C1 (stereo unspecified)	i	i	i	i	i
C=CCNCCCCOc1ccccc1-c1ccccc1	i	i	i	49	i
COc1ccc(-c2cc(C(=O)NC(C)c3ccccn3)c3ccccc3n2)cc1OC (stereo unspecified)	i	44	i	i	i
SMILES	D2 ag-1	D2 PAM-1	D2 ag-2	D2 antag	D2 PAM-2
CC(=O)c1ccc2noc(-c3ccc(F)cc3)c2c1	i	i	i	34.4	59.2
COc1ccc(C(CNC(=O)COc2ccc(F)cc2Br)N2CCCC2)cc1 (stereo unspecified)	i	42	i	i	i
O=C1c2cc3ccccc3c(-c3ccccc3)c2C(=O)N1c1ccccn1	i	i	i	46	i
COc1ccc(NC(=O)c2ccc(-c3ccccc3Cl)o2)cc1	i	i	i	42	i
O=C(COc1ccc(S(=O)(=O)N2CCCC2)cc1Cl)NCc1ccccn1	i	i	i	i	i
Cc1ccc(NC(=O)Cn2ccn(Cc3ccc(Cl)cc3)c(=O)c2=O)cc1C	i	i	nt	nt	nt
COc1ccc(Cc2nc3ccc(C(=O)N4CCC[C@H]4CO)cc3o2)cc1	i	i	i	i	i
CC1CC(C)(C)Nc2ccc(OC(=O)c3ccco3)cc21 (stereo unspecified)	i	i	?	i	112
CCc1cc2ccc(OC)cc2nc1SCC(=O)NNC(C)=O	i	i	i	57.4	i
Cc1cccc(Cn2c(CNS(=O)(=O)c3ccc(Cl)s3)nc3cccnc32)c1	i	i	nt	nt	nt
CCc1ccccc1NC(=O)c1ccc(S(=O)(=O)NCC2CCCO2)cc1 (stereo unspecified)	i	i	i	i	i
O=C(Nc1c(C(=O)Nc2ccccc2F)oc2ccccc12)c1cc2ccccc2o1	i	i	nt	nt	nt
COc1ccc(C(=O)Nc2ccc(N3CCN(Cc4ccccc4)CC3)cc2)cc1	i	i	i	i	i
c1ccc(-c2cn3c(n2)SCC3)cc1	i	30	i	i	i
Cc1cc(C)cc(NC(=O)C(NS(=O)(=O)c2cccc3nsnc23)c2ccccc2)c1 (stereo unspecified)	i	i	nt	nt	nt
O=C(Nc1cccc(-c2nc3ccccc3[nH]2)c1)c1c(F)cccc1F	i	i	nt	nt	nt
COc1ccc(C(=O)NNC(=O)COc2ccc(Cl)cc2C)cc1S(=O)(=O)N1CCOCC1	i	i	i	33	i
CN(C)c1ccc(S(=O)(=O)NCC(=O)NCCOc2ccccc2F)cc1[N+](=O)[O-]	i	i	i	i	i
CC(C)(O[C@@H]1O[C@H](CO)[C@@H](O)[C@H](O)[C@H]1O)[C@H]1Cc2cc3ccc(=O)oc3cc2O1	i	i	i	i	i
CCCN(C(=O)Cc1coc2cc(OC)ccc12)C1CCS(=O)(=O)C1 (stereo unspecified)	nt	nt	i	nt	i
COC(CNC(=S)Nc1ccc([N+](=O)[O-])cc1)OC	i	i	i	35	i
CCOC(=O)c1ccc(NC(=O)C2(S(=O)(=O)c3ccc(Cl)cc3)CC2)cc1	i	i	nt	nt	nt
COC(=O)c1ccc(-c2ccc(/C=N/N3C(=O)C4C5C=CC(C6CC56)C4C3=O)o2)cc1 (stereo unspecified)	i	i	i	i	i
COc1cc(/C=C2\SC(=Nc3ccc(Cl)c(C(=O)O)c3)NC2=O)c(Br)c(Br)c1O	87	i	i	37	i
CCOc1cc(CNC(=O)c2ccc3nc(CCc4ccccc4)oc3c2)ccc1OC	i	i	nt	nt	nt
SMILES	D2 ag-1	D2 PAM-1	D2 ag-2	D2 antag	D2 PAM-2
COc1cc(CN2CCc3ccccc3C2)ccc1O	i	i	i	i	i
COc1cccc(/C=N/NC(=O)CNC(=O)c2ccncc2)c1O	i	65	i	i	i
NS(=O)(=O)c1ccc(NC(=O)CSc2nc3ccccc3n2-c2ccccc2)cc1	i	i	i	31	i
COc1ccc(CCNC(=O)COc2ccc(S(=O)(=O)NC3CCCCC3)cc2Cl)cc1	i	34	i	i	i
CC1CCN(CCCCOc2cccc(C(C)C)c2)CC1	i	i	i	58.2	i
COc1ccccc1CNC(=O)/C(C#N)=C/c1ccc(OC)c(OC)c1OC	i	i	i	i	i
CN1CCN(C(c2cccs2)c2nnnn2Cc2ccc(F)cc2)CC1 (stereo unspecified)	i	i	i	42	i
CC(=O)N1CCOc2cc(S(=O)(=O)N(C)Cc3ccccc3)c(Cl)cc21	i	i	nt	nt	nt
CCOc1ccc(NC(=O)C(=O)NCC(c2cccnc2)N2CCc3ccccc32)cc1 (stereo unspecified)	i	i	nt	nt	nt
Cc1ccc(N2C(=O)c3cccc4c(N)ccc(c34)C2=O)c2cccnc12	84.1	i	i	i	i
CC(=O)c1cccc(NC(=O)c2ccc3c(c2)CCCC3)c1	i	i	i	33	i
